The text below walks through data of ChEMBL document CHEMBL3988442, “University of Dundee, Small-Polar-MMV Screening Library” (2021).

Test [1] deals with T1, Aspartate--tRNA(Asp/Asn) ligase (Mycobacterium tuberculosis (strain ATCC 25618 / H37Rv)) (UniProt P9WFW3).
T1 sequence (whole entry): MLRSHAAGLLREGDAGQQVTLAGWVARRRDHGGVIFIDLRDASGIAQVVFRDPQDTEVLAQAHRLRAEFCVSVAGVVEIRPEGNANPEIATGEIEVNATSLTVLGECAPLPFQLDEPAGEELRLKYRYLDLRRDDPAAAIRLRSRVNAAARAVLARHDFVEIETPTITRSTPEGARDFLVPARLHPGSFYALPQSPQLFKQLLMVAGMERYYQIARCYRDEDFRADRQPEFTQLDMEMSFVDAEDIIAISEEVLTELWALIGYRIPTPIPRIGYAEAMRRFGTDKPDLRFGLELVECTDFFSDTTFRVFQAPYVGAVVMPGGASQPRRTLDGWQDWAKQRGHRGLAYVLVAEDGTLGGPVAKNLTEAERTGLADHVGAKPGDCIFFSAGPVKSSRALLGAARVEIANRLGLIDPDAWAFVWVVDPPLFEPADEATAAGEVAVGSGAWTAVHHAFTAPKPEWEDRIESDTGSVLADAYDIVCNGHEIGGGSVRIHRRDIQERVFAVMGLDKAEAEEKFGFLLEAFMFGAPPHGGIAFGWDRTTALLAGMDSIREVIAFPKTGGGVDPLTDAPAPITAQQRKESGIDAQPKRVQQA
Description: Assay for Asp RNA synthetase-1 from Mycobacterium tuberculosis. To be noted: 30 µM. In kind it is functional. Set-up: scale not given: direction of the effect not stated beside the values.

The target in test [2] is Shiga toxin 2 (Escherichia coli O157:H7) (UniProt P09385+P09386). Description: E. coli 0.157:H7 Shiga Toxin SOP - stx2 screening assay. In kind it is functional. Set-up: scale not given: direction of the effect not stated beside the values. Conditions: 30 µM.

The structures appear in SMILES notation.

With `CNC(=O)[C@@H]1C[C@H]2CN(Cc3nccs3)C[C@H]2N1C`, the Percent Effect in test [1] was 1.25%; in test [2], -17%.

Regarding `COc1ccc(CCN2CCCC(CN(C)Cc3ccc(C)o3)C2)cc1` (stereo unspecified), the results for the Percent Effect in test [1] and in test [2] were -1.25% and -11.5%, respectively.

As to `Cc1nc(CN2CCCC(NCc3ccsc3)C2)no1` (stereo unspecified), the Percent Effect in test [1] was 3.1%; in test [2] it was -14.2%.

As to `CCC(=O)N1CCC2(COCc3c(C)nc(N(C)C)nc32)C1` (stereo unspecified), the Percent Effect is 6.18% in test [1] and -30.5% in test [2].

As for `COc1c(CNCCNC(=O)c2ccc(C)cc2)c(C)nn1C`, the Percent Effect in test [1] is -4.08%; in test [2] it was -32.3%.

Turning to `CC(O)CN1CCC(CNCc2cccc(C(N)=O)c2)CC1` (stereo unspecified), the Percent Effect in test [1] is -0.954%; in test [2] it was 12.7%.

For the compound `CCc1cnc(CNc2ccc(C(=O)N3CCCC(C)C3)cc2C)o1` (stereo unspecified), the Percent Effect is -5.74% in test [1] and 21.6% in test [2].

Turning to `Cc1ccc(CN(CCCn2ccnc2)Cc2c[nH]cn2)s1`, the Percent Effect was -4.18% in test [1] and -13.7% in test [2].

Take `c1cnnc(N2CCCC2CNCc2nc(C3CC3)no2)c1` (stereo unspecified): the Percent Effect in test [1] was -4.43%; in test [2], 5.95%.

Take `COc1ncccc1C(=O)NCC1Cc2ccccc2O1` (stereo unspecified): the values for the Percent Effect in test [1] and in test [2] were 6.18% and 5.65%, respectively.

On to `COc1c(CNC2CCCOc3ccccc32)c(C)nn1C` (stereo unspecified), for which the values for the Percent Effect in test [1] and in test [2] were -2.86% and -2.26%, respectively.

As to `Cc1cc(C)n(Cc2cccc(C(=O)NCCN3CCOCC3)c2)n1`, the Percent Effect in test [1] is 5.71%; in test [2], -69.3%.

Take `Cc1ccc(Cl)cc1C(=O)N1CCC2(CC1)c1ccccc1[C@@H](N)[C@@H]2O`: the Percent Effect was -0.814% in test [1] and -5.92% in test [2].

For the compound `Cn1ncc2c1C(COCC1CC1)CN(Cc1nccs1)C2` (stereo unspecified), the Percent Effect was 11.3% in test [1] and -37.3% in test [2].

As to `O=c1[nH][nH]cc1-c1ccnc(NCCN2CCCC2)n1`, the results for the Percent Effect in test [1] and in test [2] were 5.51% and -68.3%, respectively.

With `COCC1c2c(cnn2C)CCN1Cc1ccc(F)cc1` (stereo unspecified), the Percent Effect in test [1] is 1.28%; in test [2], -4.17%.

As to `NC(=O)c1ccc(CN2CCCC(N3CCCC3)C2)cc1` (stereo unspecified), the Percent Effect in test [1] was -1.17%; in test [2] it was -4.76%.

`CCn1nc(C)c2nnn(CC(=O)Nc3c(C)cccc3C)c(=O)c21`: the values for the Percent Effect in test [1] and in test [2] were -2.79% and -11.8%, respectively.

Regarding `Cn1cc(CN2CCn3c(CNC(=O)c4cccn4C)cnc3C2)cn1`, the results for the Percent Effect in test [1] and in test [2] were 12.8% and -22.6%, respectively.

With `Cc1ccc2oc(CNC(C)c3nnc4n3CCCC4)cc2c1` (stereo unspecified), the Percent Effect in test [1] is -1.73%; in test [2], -34.3%.

Consider `CN(CC1CC1)C(=O)CN(Cc1cccc(O)c1)C1CCC(O)CC1` (stereo unspecified), for which the values for the Percent Effect in test [1] and in test [2] were -0.296% and 6.41%, respectively.

On to `c1ccc(-c2noc(CN3CCC(c4ccn[nH]4)CC3)n2)cc1`, for which the results for the Percent Effect in test [1] and in test [2] were 0.903% and -15.7%, respectively.

Regarding `O=C(NCc1ccco1)[C@@]12CCO[C@@H]1CCN(CCN1CCCC1)C2`, the Percent Effect is 1.05% in test [1] and -24.8% in test [2].

As for `Cn1cc(N2CC3(COCCN(Cc4ccsc4)C3)OCC2=O)cn1` (stereo unspecified), the Percent Effect is 13.7% in test [1] and -3.88% in test [2].

For `Cn1cc(C2CCCN2C(=O)CCCOc2ccc(F)cc2F)cn1` (stereo unspecified), the Percent Effect in test [1] was -2.66%; in test [2] it was 13.7%.

On to `CCc1nc(NCC(=O)N2CCOCC2)c2c(n1)c(C)nn2CC`, for which the Percent Effect in test [1] is -2.73%; in test [2], -15.5%.

Regarding `COc1ccc(NC(=O)c2ccc(-n3ncc(C#N)c3N)cc2)cn1`, the Percent Effect is 1.4% in test [1] and -48.1% in test [2].

Take `CCn1cc(CNC2CC(=O)N(CCc3cccc(Cl)c3)C2)cn1` (stereo unspecified): the Percent Effect is -2.05% in test [1] and -2.75% in test [2].

Take `Cc1nc(CCNC(=O)N2CCC(Cc3cnn(C)c3)C2)cs1` (stereo unspecified): the Percent Effect is -5.21% in test [1] and -13.9% in test [2].

Regarding `CC(C)CCN1CCC2(CC1)CN(C(=O)c1cnccn1)CCO2`, the Percent Effect is -0.349% in test [1] and -0.912% in test [2].

Turning to `CN(C)Cc1nn(C)c2c1CCN(S(=O)(=O)c1cccs1)C2`, the Percent Effect is 3.37% in test [1] and -17.1% in test [2].

Take `Cc1nc(C)c(CNC(=O)NC(c2nnc3n2CCC3)C(C)C)s1` (stereo unspecified): the Percent Effect in test [1] is 0.0985%; in test [2] it was -7.7%.

As to `CCN1CCN(C2CCN(Cc3nc(-c4ccoc4)no3)CC2)C1=O`, the Percent Effect came out at 1.49% in test [1] and 22.7% in test [2].

In the case of `COc1ccc(-n2nnc(C(=O)NC(C)C)c2C2CC2)cc1`, the Percent Effect was -4.62% in test [1] and 10.4% in test [2].

Consider `Cc1cnc(C(=O)N(CCN(C)C)Cc2ccc(Cl)cc2)cn1`, for which the Percent Effect is -1.59% in test [1] and 5.25% in test [2].

Turning to `CCCS(=O)(=O)N1CCN(c2ccnc(N3CCCC3)n2)CC1`, the results for the Percent Effect in test [1] and in test [2] were 2.06% and -50.6%, respectively.

In the case of `O=S(=O)(c1ccccc1)N1CCCCC1c1cc[nH]n1` (stereo unspecified), the Percent Effect was 4.1% in test [1] and 62% in test [2].

Regarding `Cc1cccnc1NC(=O)C(C)Cn1nc(C(F)(F)F)cc1C` (stereo unspecified), the Percent Effect is -2.9% in test [1] and -1.69% in test [2].
